Source: ChEMBL document CHEMBL3988442, “University of Dundee, Small-Polar-MMV Screening Library” (2021)
For some assays here: Measured potencies and affinities stand elsewhere.

Tests used:
Parameters in all cases: scale not given: direction of the effect not stated beside the values
[1] = target: Protein translocase subunit SecA (Escherichia coli (strain K12)) (UniProt P10408); test: Assay to Identify E. coli SecA ATPase Inhibitors; assay type: functional; conditions: 30 µM
[2] = target: T1, Ubiquitin-activating enzyme e1, putative (Leishmania donovani (strain BPK282A1)) (UniProt E9BSI1); test: Leishmania donovani Ubiquitin Activating Enzyme (LdE1); assay type: functional; conditions: 30 µM
T1 sequence (whole entry): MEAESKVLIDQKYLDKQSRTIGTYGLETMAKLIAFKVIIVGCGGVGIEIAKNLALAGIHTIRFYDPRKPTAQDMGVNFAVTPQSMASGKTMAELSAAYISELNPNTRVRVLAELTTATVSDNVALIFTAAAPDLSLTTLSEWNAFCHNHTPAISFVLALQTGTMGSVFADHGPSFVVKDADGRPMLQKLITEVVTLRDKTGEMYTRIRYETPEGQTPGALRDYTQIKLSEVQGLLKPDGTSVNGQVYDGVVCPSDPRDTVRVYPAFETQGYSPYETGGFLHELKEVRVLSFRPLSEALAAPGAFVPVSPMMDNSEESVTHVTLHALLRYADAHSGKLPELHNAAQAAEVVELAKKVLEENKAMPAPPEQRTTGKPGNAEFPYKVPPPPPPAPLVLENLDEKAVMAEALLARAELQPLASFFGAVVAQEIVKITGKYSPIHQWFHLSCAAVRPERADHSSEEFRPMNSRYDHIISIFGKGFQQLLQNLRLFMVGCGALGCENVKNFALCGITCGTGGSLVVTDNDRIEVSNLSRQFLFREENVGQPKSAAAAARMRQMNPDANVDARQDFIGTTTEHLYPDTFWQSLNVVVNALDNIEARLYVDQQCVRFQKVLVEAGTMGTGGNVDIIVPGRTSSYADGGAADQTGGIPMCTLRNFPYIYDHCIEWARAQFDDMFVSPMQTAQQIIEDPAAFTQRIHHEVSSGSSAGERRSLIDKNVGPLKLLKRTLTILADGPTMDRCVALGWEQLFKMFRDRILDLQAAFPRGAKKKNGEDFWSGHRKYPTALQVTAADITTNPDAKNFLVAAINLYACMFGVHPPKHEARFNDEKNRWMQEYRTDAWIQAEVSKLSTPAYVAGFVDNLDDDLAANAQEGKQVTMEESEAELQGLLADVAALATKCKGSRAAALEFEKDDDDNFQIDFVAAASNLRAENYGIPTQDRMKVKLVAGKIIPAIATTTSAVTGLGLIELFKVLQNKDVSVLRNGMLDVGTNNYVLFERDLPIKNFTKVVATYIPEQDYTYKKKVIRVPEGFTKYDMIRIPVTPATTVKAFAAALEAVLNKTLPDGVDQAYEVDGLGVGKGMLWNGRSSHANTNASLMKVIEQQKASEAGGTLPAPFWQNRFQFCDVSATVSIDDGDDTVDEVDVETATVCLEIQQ

[3] = target: Sialic acid-binding Ig-like lectin 9 (Homo sapiens) (UniProt Q9Y336); test: Hs-Siglec9 ALPHAscreen SOP 20170721; conditions: 10 µM
[4] = system: Trypanosoma cruzi; test: Trypanosoma cruzi phosphomannomutase and mannose-1-phosphate guanylyltransferase assay; assay type: functional; conditions: 10 µM
[5] = target: T2, Arginase-2, mitochondrial (Homo sapiens) (UniProt P78540); test: in vitro enzyme assay to detect the production of urea directly proportional to the activity of Arginase II; assay type: functional; conditions: 33.3 µM; further: in the data most compounds retested in dose-response had high values
T2 sequence (whole entry): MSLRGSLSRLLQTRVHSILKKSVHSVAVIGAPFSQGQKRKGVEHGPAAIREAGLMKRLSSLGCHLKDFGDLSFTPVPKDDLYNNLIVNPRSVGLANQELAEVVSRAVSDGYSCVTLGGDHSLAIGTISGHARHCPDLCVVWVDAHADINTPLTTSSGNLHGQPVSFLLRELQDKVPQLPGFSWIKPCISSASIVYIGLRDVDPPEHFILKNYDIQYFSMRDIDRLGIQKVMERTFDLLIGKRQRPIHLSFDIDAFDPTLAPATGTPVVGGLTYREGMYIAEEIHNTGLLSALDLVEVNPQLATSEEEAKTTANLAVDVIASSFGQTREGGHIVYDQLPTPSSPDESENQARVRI

[6] = target: T3, Proteasome subunit beta (Trypanosoma cruzi) (UniProt O96673); test: Trypanosoma cruzi proteasome chymotrypsin-like activity (TcProtChymo) assay.; further: in the data most compounds retested in dose-response had high values; assay type: functional; conditions: 9.37 µM
T3 sequence (whole entry): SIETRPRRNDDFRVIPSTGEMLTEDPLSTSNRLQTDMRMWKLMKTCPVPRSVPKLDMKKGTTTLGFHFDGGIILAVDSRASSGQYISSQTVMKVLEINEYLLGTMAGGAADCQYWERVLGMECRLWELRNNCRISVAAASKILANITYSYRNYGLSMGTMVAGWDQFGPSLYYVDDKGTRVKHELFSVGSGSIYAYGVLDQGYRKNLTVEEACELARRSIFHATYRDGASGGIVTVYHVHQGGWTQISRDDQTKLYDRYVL

[7] = species on record: Homo sapiens; test: To identify inhibition of the IFN signalling (Jak-Stat) pathway via expression of an eGFP reporter gene under the control of an IFN-stimulated response element (ISRE) containing MxA promoter.; assay type: functional; conditions: 30 µM
[8] = target: T4, Tyrosyl-tRNA synthetase, putative (Trypanosoma cruzi (strain CL Brener)) (UniProt Q4DSP6); test: Trypanosoma cruzi tyrosyl tRNA synthetase (TcYRS) _High Tyrosine SOP; assay type: functional; conditions: 30 µM; further: in the data most compounds retested in dose-response had high values
T4 sequence (whole entry): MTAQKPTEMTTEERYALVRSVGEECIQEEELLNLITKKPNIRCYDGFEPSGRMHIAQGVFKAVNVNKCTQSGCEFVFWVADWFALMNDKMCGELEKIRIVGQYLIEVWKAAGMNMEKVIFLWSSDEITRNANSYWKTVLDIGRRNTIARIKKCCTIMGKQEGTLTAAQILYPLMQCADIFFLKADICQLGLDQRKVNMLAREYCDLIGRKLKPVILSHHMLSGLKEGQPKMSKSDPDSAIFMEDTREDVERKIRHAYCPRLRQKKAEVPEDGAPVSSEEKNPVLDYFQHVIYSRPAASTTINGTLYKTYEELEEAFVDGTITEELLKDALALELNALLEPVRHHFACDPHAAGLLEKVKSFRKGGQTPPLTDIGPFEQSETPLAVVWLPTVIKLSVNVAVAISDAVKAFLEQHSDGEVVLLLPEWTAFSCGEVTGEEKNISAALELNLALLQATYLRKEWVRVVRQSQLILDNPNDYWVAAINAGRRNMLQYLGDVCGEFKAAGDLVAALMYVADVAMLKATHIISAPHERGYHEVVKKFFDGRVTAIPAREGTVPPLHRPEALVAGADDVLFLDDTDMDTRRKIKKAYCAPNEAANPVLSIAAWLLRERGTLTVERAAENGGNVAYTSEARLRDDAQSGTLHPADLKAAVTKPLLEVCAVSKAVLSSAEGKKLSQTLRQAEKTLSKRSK

[9] = target: T4, Tyrosyl-tRNA synthetase, putative (Trypanosoma cruzi (strain CL Brener)); test: Trypanosoma cruzi tyrosyl tRNA synthetase (TcYRS) SOP; assay type: functional; conditions: 30 µM
[10] = target: Chromo domain-containing protein 1 (Saccharomyces cerevisiae (strain ATCC 204508 / S288c) (Baker's yeast)) (UniProt P32657); test: ScCHD-1 Enzyme Inhibition Assay; assay type: functional; conditions: 30 µM; further: in the data most compounds retested in dose-response had high values
Sequence of Chromo domain-containing protein 1 (Saccharomyces cerevisiae (strain ATCC 204508 / S288c) (Baker's yeast)) (P32657 whole entry, the tested form may be a part): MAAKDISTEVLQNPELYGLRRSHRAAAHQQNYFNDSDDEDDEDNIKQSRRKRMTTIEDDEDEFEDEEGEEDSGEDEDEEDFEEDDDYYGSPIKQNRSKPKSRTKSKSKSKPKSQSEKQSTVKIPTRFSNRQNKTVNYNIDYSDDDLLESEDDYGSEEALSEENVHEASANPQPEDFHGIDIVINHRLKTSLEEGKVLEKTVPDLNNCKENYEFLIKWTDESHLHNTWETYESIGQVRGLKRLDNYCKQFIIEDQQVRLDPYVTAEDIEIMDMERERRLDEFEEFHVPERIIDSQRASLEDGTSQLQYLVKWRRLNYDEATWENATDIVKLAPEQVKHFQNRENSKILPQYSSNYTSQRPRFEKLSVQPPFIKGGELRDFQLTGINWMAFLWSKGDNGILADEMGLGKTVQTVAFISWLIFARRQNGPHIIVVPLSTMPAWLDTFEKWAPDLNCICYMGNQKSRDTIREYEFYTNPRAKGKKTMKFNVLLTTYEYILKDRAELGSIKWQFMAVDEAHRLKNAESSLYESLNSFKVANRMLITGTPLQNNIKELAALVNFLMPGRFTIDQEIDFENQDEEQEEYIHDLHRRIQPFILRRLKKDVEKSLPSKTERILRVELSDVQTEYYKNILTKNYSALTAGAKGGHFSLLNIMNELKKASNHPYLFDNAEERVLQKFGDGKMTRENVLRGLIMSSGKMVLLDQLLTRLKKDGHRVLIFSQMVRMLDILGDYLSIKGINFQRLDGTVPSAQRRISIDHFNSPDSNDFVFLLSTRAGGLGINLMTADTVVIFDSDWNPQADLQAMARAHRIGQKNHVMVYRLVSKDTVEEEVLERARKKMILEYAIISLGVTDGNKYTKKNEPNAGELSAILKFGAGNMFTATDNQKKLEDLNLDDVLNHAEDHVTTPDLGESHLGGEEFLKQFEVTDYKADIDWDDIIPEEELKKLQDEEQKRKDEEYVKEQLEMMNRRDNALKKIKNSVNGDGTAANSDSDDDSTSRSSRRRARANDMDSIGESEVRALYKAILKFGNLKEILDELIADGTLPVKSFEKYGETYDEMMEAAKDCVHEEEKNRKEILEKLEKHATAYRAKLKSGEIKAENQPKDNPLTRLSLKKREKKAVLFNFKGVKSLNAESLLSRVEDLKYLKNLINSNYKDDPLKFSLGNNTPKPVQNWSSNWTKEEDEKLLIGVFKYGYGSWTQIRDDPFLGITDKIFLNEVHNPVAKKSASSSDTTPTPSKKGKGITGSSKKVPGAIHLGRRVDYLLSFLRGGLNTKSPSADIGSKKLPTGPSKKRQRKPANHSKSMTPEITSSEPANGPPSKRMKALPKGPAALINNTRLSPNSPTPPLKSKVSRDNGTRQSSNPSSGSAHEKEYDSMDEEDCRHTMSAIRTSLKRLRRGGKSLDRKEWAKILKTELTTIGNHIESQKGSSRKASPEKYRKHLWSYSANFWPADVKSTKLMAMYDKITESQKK

Sequence of Sialic acid-binding Ig-like lectin 9 (Homo sapiens) (Q9Y336 whole entry): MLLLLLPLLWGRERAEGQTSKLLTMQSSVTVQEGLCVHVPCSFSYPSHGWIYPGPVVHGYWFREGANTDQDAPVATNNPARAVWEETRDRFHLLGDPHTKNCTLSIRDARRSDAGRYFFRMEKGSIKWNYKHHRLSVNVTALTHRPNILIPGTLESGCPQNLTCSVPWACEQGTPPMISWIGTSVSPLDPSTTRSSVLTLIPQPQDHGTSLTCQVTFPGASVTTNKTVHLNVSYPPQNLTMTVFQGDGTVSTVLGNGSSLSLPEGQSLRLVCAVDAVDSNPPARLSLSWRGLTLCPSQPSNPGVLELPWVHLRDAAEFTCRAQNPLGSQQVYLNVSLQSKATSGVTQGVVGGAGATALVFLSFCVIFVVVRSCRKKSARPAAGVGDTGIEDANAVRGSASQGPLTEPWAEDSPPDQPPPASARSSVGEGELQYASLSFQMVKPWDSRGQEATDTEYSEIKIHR
Sequence of Protein translocase subunit SecA (Escherichia coli (strain K12)) (P10408 whole entry): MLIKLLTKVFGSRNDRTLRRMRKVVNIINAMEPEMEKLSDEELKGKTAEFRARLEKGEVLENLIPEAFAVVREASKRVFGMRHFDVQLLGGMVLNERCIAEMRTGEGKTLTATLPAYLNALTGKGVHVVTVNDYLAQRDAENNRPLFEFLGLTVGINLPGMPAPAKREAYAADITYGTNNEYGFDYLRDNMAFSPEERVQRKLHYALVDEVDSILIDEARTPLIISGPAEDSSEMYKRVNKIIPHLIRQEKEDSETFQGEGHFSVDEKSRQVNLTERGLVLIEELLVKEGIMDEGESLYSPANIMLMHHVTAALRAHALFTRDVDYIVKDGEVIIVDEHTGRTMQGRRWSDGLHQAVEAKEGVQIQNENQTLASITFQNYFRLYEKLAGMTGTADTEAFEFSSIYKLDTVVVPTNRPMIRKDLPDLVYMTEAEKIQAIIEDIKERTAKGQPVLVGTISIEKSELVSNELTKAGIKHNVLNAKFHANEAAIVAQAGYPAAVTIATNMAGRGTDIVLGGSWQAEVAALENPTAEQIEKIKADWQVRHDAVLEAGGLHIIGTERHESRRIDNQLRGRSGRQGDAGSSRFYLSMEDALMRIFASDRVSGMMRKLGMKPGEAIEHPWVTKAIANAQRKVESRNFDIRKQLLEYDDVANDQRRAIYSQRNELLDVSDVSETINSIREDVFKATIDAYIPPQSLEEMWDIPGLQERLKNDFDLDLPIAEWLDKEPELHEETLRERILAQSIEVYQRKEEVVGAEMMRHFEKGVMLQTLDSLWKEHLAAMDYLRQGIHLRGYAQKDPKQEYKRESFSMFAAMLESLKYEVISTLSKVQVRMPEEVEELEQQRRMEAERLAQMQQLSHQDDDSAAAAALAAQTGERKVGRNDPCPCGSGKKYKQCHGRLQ

Structure (SMILES) | Percent Effect [1] | Percent Effect [2] | Percent Effect [3] | Percent Effect [4] | Percent Effect [5] | Percent Effect [6] | Percent Effect [7] | Percent Effect [8] | Percent Effect [9] | Percent Effect [10]
O=C(Nc1nnc(C2CC2)s1)NC1CCN(Cc2ccccc2)C1 (stereo not given) | -5.17% | 12.8% | -8.9% | -2.35% | 0.82% | 4.01% | 43.6% | 0.478% | 10.8% | -0.956%
CC(O)CN1CCC(CNCc2ccccc2OC(F)(F)F)CC1 (stereo not given) | -4.07% | 10.3% | -7.91% | 7.98% | -1.64% | 9.81% | 2.5% | 0.478% | 10.8% | -0.0569%
CN(CCNC(=O)c1scnc1Cl)c1ccccc1 | -1.49% | 10.7% | -1.26% | -8.23% | 3.99% | 19.9% | 20% | 1.58% | 10.3% | -6.98%
CN1[C@H](CN2CCCC2)C[C@@H]2CN(C(=O)Cc3cccs3)CC[C@@H]21 | -2.98% | 16.9% | -1.33% | -3.56% | 0% | 5.75% | 2.07% | 7.73% | 2.5% | -11.2%
CC(=O)N1CCc2c(nc(-c3ccccn3)nc2N(C)CC(O)CO)C1 (stereo not given) | -7.71% | 8.11% | 3.94% | 2.62% | 5.25% | 3.94% | -12.5% | 14.4% | 21.9% | -1.31%
COC(=O)Cn1c(=O)nc2n1C(=O)N(c1ccc(Cl)cc1)C2 | -4.67% | 2.7% | 8.46% | -8.83% | -2.45% | 10.4% | -2.27% | 0.532% | 2.44% | -2.66%
Cc1cccc(C(=O)N2CCCN(Cc3cnn(C)c3)CC2)n1 | -0.00911% | -5.13% | 4.36% | 1.6% | 6.15% | -6.74% | 13.4% | -0.478% | 1.21% | -3.37%
Fc1cccc(CN2CCO[C@H]3[C@@H](OCc4ccccn4)CC[C@@H]32)c1 | -6.18% | 6.49% | -6.92% | 7.3% | -3.24% | 8.91% | 4.17% | 2.63% | 15.4% | -0.559%
CCSCCC(=O)NS(=O)(=O)c1ccc2c(c1)OCCO2 | -2% | 10.3% | -9.92% | -1.97% | 1.23% | 4.69% | 9.19% | 2.39% | 10.8% | -1.85%
O=C(NCCn1ccnc1)N1CCN(c2nccs2)CC1 | -0.752% | 15.6% | -5.93% | -7.28% | 4.71% | 18.2% | 6.33% | 2.94% | 7.06% | -11.9%
COc1ccc(CN2CCN(C(C)=O)CC3(CC(=O)N(C)C3)C2)cc1 (stereo not given) | -0.72% | 14.3% | 1.28% | -0.375% | 2.28% | 6.44% | 4.32% | 12.6% | 20% | -6.64%
